# About 7,900 targets were measured; listed, in parts, are those with a hit and a random draw of the rest. About 0.6% of all pairs of compound and target were hits. Values without a mark were called inactive.
# Compound: c1ccc([C@@H]2C[C@H]2NC2CCNCC2)cc1
# Experiment: log2 fold change, soluble protein after heating vs DMSO (PISA); higher = thermal stabilisation; K562 cells, 10 uM, 30 min; active = over 0.2 and 3.5 SD of the protein, either way, in both replicates (recomputed)
# Summary of the method: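 Thermal stability values are relative to control samples and come from duplicates. They are expressed as log2 fold changes. For measurement, K562 cells (2×10^6 cells/mL) received 10 μM compound for 30 min, and aliquots were heated for 3 min over 48°C-58°C, pooled, and extracted at 4°C in PBS with 0.5% NP-40. Soluble protein, the supernatant after 21,000xg for 90 min, was quantified by TMTpro 16plex LC-MS/MS with equalised channel sums.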
# Chain of UniProt Q86X29 (Q86X29 whole entry, looked up): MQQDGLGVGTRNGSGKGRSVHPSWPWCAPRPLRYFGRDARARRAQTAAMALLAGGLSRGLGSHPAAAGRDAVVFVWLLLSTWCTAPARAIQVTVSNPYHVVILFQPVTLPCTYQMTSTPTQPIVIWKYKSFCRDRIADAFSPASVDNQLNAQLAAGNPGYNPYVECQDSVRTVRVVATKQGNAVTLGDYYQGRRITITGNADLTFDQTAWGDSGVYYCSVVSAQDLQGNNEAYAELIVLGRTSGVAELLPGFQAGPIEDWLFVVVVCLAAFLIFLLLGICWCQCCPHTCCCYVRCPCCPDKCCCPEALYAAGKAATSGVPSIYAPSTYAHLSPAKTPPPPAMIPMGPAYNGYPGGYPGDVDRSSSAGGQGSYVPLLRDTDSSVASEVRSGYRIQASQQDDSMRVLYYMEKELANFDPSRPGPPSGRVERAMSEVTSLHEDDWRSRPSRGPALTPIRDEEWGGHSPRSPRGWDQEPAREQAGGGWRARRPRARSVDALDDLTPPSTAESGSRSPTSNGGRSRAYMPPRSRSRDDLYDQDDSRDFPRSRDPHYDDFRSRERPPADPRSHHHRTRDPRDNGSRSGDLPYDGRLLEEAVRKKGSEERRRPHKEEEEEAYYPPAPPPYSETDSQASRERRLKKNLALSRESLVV
# Chain of UniProt O95819 (O95819 whole entry, looked up): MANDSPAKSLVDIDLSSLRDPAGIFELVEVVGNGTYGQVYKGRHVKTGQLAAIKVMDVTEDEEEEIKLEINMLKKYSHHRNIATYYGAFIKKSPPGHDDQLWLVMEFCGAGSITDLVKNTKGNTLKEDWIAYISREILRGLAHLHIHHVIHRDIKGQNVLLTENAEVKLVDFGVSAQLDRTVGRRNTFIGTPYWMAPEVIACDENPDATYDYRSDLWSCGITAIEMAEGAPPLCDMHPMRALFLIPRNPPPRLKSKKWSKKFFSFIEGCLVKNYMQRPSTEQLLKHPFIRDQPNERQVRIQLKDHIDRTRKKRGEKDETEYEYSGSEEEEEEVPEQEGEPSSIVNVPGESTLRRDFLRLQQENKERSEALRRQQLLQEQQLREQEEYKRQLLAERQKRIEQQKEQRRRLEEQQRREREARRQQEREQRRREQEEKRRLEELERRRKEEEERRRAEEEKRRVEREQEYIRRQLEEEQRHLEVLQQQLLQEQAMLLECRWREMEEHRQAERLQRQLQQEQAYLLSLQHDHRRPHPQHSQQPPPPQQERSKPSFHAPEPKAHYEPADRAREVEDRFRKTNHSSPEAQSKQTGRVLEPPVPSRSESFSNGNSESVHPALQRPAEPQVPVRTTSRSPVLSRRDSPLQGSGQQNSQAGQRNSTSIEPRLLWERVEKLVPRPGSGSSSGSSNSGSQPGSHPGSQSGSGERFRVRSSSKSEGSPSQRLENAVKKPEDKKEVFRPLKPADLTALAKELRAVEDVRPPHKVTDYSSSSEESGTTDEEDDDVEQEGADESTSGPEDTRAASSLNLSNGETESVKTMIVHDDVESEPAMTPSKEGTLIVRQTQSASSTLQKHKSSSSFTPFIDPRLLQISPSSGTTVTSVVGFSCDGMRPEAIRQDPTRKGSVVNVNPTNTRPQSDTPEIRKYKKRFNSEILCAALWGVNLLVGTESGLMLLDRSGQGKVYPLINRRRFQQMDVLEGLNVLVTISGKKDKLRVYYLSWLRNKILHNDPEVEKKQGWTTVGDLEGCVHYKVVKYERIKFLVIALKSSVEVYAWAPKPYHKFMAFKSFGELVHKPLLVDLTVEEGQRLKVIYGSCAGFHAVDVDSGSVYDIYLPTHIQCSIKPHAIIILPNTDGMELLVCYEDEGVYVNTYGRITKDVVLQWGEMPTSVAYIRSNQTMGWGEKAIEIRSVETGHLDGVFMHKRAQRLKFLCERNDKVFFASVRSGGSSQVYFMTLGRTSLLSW
# Chain of UniProt P24592 (P24592 whole entry, looked up): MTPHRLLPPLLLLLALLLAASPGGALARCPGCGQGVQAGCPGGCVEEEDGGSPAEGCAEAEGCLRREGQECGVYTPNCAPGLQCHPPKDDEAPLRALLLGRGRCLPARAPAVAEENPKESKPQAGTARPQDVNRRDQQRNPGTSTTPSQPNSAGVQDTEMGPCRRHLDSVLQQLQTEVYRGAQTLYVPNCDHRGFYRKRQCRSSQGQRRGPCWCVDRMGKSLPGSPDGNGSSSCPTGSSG
# Chain of UniProt Q13163 (Q13163 whole entry, looked up): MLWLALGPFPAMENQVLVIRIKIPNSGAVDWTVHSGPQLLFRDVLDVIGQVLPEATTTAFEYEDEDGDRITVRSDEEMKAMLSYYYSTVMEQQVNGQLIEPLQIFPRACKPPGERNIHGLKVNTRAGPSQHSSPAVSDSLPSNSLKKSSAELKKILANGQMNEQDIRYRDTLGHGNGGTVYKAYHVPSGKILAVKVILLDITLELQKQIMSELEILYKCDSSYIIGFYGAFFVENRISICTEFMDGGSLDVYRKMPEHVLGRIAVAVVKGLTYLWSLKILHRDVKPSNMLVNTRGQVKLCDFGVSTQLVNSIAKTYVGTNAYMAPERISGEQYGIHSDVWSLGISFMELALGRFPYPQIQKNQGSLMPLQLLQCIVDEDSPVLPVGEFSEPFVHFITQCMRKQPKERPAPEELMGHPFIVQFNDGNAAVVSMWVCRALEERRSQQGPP
# Chain of UniProt P08514 (P08514 whole entry, looked up): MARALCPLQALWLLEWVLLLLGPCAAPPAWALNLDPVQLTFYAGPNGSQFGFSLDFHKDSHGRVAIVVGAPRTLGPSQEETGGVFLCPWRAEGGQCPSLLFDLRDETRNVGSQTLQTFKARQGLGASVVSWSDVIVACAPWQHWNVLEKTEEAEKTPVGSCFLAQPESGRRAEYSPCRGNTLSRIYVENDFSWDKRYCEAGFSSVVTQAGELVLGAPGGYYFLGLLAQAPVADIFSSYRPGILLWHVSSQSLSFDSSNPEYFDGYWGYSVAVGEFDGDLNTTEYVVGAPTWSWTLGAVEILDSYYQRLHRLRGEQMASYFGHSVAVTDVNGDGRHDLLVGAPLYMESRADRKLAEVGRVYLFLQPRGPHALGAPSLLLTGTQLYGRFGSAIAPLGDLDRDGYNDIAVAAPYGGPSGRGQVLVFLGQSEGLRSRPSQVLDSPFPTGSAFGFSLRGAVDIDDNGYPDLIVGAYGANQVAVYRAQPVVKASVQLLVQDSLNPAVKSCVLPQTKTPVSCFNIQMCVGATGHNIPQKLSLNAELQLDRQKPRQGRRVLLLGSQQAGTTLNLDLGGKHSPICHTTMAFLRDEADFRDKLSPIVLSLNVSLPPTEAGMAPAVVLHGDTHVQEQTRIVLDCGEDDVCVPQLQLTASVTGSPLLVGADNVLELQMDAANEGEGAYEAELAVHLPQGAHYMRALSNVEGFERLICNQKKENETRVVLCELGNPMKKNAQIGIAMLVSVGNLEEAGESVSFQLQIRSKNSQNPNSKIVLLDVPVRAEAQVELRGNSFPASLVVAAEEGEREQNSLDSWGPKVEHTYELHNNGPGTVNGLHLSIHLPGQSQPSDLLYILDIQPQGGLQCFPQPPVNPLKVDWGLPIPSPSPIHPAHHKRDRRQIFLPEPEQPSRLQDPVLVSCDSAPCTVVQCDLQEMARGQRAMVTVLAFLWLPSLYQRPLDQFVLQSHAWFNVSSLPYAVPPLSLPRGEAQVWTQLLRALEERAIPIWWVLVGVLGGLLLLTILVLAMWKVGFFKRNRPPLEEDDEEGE
# Chain of UniProt O60291 (O60291 whole entry, looked up): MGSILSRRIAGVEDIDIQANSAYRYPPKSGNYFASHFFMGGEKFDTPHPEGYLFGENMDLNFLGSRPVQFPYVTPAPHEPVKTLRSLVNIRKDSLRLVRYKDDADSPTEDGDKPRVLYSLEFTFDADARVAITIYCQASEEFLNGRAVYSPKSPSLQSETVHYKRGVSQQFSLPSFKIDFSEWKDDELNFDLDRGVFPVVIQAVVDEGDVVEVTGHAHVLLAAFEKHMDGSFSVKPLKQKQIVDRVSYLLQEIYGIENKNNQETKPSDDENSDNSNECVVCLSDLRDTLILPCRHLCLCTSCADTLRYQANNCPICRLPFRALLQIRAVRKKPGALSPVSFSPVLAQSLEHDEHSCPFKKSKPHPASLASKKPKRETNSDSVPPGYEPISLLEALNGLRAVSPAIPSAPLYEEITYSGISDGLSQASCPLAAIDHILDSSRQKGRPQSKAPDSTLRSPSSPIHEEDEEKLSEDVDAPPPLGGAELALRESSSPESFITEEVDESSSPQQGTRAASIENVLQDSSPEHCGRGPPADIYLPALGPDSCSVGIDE
# Chain of UniProt O15243 (O15243 whole entry, looked up): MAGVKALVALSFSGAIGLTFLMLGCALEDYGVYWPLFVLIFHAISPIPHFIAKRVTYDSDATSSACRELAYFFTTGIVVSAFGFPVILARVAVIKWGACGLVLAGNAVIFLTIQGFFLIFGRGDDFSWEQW
# Chain of UniProt P51884 (P51884 whole entry, looked up): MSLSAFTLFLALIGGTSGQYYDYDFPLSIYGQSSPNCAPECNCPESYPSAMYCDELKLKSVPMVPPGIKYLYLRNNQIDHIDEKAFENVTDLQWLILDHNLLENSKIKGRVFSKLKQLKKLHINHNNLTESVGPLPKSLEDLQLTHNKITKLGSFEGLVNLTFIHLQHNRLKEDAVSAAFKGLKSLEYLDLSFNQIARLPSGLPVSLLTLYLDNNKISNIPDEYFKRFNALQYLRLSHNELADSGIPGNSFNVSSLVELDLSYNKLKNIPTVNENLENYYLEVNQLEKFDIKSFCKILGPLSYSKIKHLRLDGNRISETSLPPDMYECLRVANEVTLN
# Chain of UniProt Q9UPY8 (Q9UPY8 whole entry, looked up): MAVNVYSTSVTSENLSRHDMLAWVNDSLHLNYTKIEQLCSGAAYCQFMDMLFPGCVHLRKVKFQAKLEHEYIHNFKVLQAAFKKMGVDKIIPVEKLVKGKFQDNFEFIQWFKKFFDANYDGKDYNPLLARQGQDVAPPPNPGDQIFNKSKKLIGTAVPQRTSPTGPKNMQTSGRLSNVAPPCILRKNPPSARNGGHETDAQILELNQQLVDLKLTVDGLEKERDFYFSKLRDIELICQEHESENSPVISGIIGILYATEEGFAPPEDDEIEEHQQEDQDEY
row,Target,log2 fold change
1,MED17 (UniProt Q9NVC6),-0.011
2,ITGA2B (UniProt P08514),-0.043
3,IGFBP3 isoform 2 (UniProt P17936),0.057
4,MAP2K5 (UniProt Q13163),-0.034
5,MAML1 (UniProt Q92585),0.077
6,"LRBA, A0A494BZW2",0.014
7,IP6K1 (UniProt Q92551),-0.135
8,KIF13A isoform 4 (UniProt Q9H1H9),-0.367
9,LUM (UniProt P51884),0.143
10,IGFBP6 (UniProt P24592),0.01
11,MAPRE3 isoform 2 (UniProt Q9UPY8),0.017
12,MELK (UniProt Q14680),-0.057
13,MFSD12 isoform 3 (UniProt Q6NUT3),0.135
14,MAP4K2 (UniProt Q12851),0
15,LYN isoform 2 (UniProt P07948),0.033
16,LRRFIP1 isoform 4 (UniProt Q32MZ4),0.009
17,IKZF1 (UniProt R9R4D9),-0.159
18,KIZ (UniProt Q2M2Z5),0.453
19,MAP4K4 isoform 6 (UniProt O95819),0.076
20,LSR isoform 3 (UniProt Q86X29),-0.101
21,MGRN1 isoform 2 (UniProt O60291),0.086
22,LEPROT (UniProt O15243),0.112
23,ING5 (UniProt Q8WYH8),-0.037
24,MAGED1 isoform 2 (UniProt Q9Y5V3),-0.01
25,KCNK5 (UniProt O95279),-0.054
